The source of these data is PubChem BioAssay AID1508600 (Functional Genomics Laboratory (NCATS/FGL), 2020).

Out of some 53,000 sequences screened, about 3,700 (7%) were called active. The entries come from a sample that favours actives as a whole. Unmarked numbers belong to inactive results.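 Rule for the calls: active = gene knockdowns whose robust z-score for IL-1 alpha signal is at least 2 or at most -2, so actives lie on both sides; inactive = the rest.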

The assay in a line: Components of the Cytosolic LPS Sensing Pathway: Gene Identification via Genome-wide siRNA Screen.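 Note: robust z of the log signal after scaling to non-targeting control siRNA wells of the plate.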 The settings on record: RAW264.7 macrophages, IL-1a HTRF, actives lie on both sides, screened at 100 nM (by protocol), cells primed 5 h with Pam3CSK4 first. Summed up: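 RAW264.7 mouse macrophages reverse-transfected with single siRNAs (100 nM final) for 48h, primed with Pam3CSK4 for 5 hours, then transfected with LipidA for 24 hour. Supernatant IL-1a read by HTRF; values normalized to negative-control median, log-transformed robust z-scores.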
For orientation: In TR-FRET formats the signal depends on donor and acceptor labels being close together.
Regarding CGAUCGGCGACCUUUUAGATT against Irak3, the z-score is -0.527.

Consider CCCGUAUCUUUUUAGCUAATT against A630038E17Rik, for which the z-score is 0.35.

For GGAGCUCUGGCACUUUGUCTT against Gramd1b, the z-score is 0.37.

For the sequence GCAGCUAUUGAGCAUGGUGTT against Atp6v1g3, the z-score is -2.16 (active).

For the sequence CCCGAUUAUCUAGUGAUACTT against Sbk1, the z-score is 0.311.

In the case of GGUGAAAGGAGCAAAUGAUTT against Fyco1, the z-score is -0.332.

For GGAGGAAAUGAUCACAGCUTT against Ccl20, the z-score was -2.31 (active).

As for GGCUUUUUGCUUCACUACUTT against Slco4c1, the z-score was 1.06.

Regarding GCCUUGGUACCAUAAUGCATT against Synm, the z-score was 0.224.

With CCAUAGUAUUGAUGUCUGCTT against Nat8f2, the z-score is 0.363.

Consider GCAGGGAAUAGCAAACUUATT against Nfil3, for which the z-score was 1.18.

Consider CCUGCACACCAAGUAUCUGTT against Ccl6, for which the z-score was -0.252.

GGAAUCUACCACUUGGUUCTT against Chrdl2: the z-score was -0.936.

As for GCCAAAUCUACUGUUAUUUTT against Fam174a, the z-score was 1.06.

With GACAUUUGUAUGCAGUCAUTT against Vmn1r193, the z-score is -2.65 (active).

As for GCCGAGCUUUUGUGAGUAUTT against Rhobtb2, the z-score is 0.247.

Take CCCGAAUUGACAACAUCGUTT against Olfr855: the z-score is 0.566.

For GGACUCCUCAUGCUGAAGATT against Cdh13, the z-score was 1.97.

Consider GGAUGCUGAAGUGAAGGACTT against Myt1, for which the z-score is -0.157.

Regarding GCAAGUCGUAAGCCUCAGGTT against Mrps10, the z-score was 0.533.

With CGUGCUUAGCAAUCUGAAUTT against Bcl6b, the z-score was 2.44 (active).

Regarding CGCGAUUCAGCUCAUUCUCTT against Slitrk1, the z-score is 0.83.

For GGAAAGACCACAUUAUUAATT against Orc4, the z-score is 0.0347.

As to GGAUCAUUUGUUAAUGUACTT against Ddx3y, the z-score is 0.0896.

In the case of GCGAGCAUGAAGUUAGUAATT against C230029F24Rik, the z-score was 0.914.

On to GGCCCUAAUAGCAACAGGATT against Ubqln2, for which the z-score was -1.31.

With CCCAGAUGGAUUUUUGCAUTT against Gm10413, the z-score is 0.102.

Turning to GGGAUGUCUUCCUAUACAGTT against Cope, the z-score was -2.78 (active).

In the case of GGCUUUCCUUCGGAAGAAUTT against Abca14, the z-score is -1.15.

For GGCCAUGGUUAAACCAUAUTT against Pdcl2, the z-score was 0.791.

GGUUUUAGUAAACUUCCCATT against Fam76b: the z-score is -0.692.

For GGUACAGCUGGUUCUCUUUTT against Olfr1018, the z-score is 1.2.

Take GGGUAUCUGAUUUAUAAGCTT against Mageh1: the z-score was -0.371.

In the case of GGAGAAAGUCAAGAUCAAATT against Gpr4, the z-score is 2.12 (active).

Take CCAUAAACGACGAAAUGAUTT against Usp11: the z-score was 0.189.

For GGACCAUGAGACGAUGGGATT against Dysf, the z-score was 0.167.

For GCAUAAAGCAGUCAUGCUUTT against Gskip, the z-score is -0.989.

In the case of GGAUUUCUCUGCCUGUACUTT against Gdpgp1, the z-score was 0.37.

With GGCUUCUGUUUUUAUUUGUTT against Zbtb7c, the z-score is 1.07.

With GGCUAUCUCGUAUUCUGAUTT against Olfr985, the z-score is -1.62.

Take GGGAGUCUGGUGGAUUGAUTT against Rln1: the z-score was 0.0253.

GCUGGUACAGCGUAUACCATT against Cep170b: the z-score was -1.03.

On to GGUCGUGCAUGACAACUAUTT against Itk, for which the z-score is 2.62 (active).

With CCAUCUGCAUCAAGAGAAATT against Kirrel2, the z-score is 0.709.

Take GCGCGUCAUAAAAAGCAUATT against Lhx6: the z-score was 1.17.

Consider GGGACAGUAGAAGAUGUAGTT against Got2, for which the z-score is -0.706.

Consider GGCAGAGAGUCUACAUAUGTT against Bcar3, for which the z-score was -0.272.

Consider GCUAAGAAACUGGUCUCAUTT against Reg4, for which the z-score was -0.151.

As to GGACACCUCGAGAUUCUCUTT against Actl11, the z-score was -0.186.

For the sequence GGAUCAUGGGCGAAUGAUGTT against Rae1, the z-score is -1.41.

Regarding GGCCAAAGAAGAAAGUGACTT against Opn3, the z-score was -2.72 (active).

As to CCCAUCCAAUAAGCAAUUGTT against Lpcat2, the z-score was -0.696.

Take GGGAGUGCCUUUAAAACACTT against Satb1: the z-score is 0.882.

Turning to GCCUUCUUAACUUCAUCACTT against Taar5, the z-score was 1.16.

On to UCCACUUCACUAAUCCUGUTT against Vmn2r43, for which the z-score was -2.52 (active).

For the sequence CGAAGAGAGCUGCAUUAAATT against BC049715, the z-score is -1.37.

For GGAGAAUGACUAGGUAAUCTT against A130010J15Rik, the z-score was 1.27.

With GAGAGAGACAAUCCUGAAGTT against Klra22, the z-score was -0.0539.

For the sequence GGUCACUGAACCUAUUUCCTT against Arhgap15, the z-score was -2.56 (active).

As to GGACCAGAGGAGAUUUCAATT against Ern2, the z-score was 1.56.

For GGAAAUCCAUGAGAAGGUGTT against Ctbp2, the z-score was 0.732.

On to GGAGUGAAGGUUCAGAUCCTT against Asic2, for which the z-score is 3.1 (active).

GGUGCUGGAUGAAUUUGGGTT against Zp1: the z-score was -0.416.

As to GGAAUAUGUCACCAACAAGTT against Akap8l, the z-score was -0.896.

Turning to GAAAAGAAUUCCAGAAGAUTT against Sec61g, the z-score was 1.19.

As for GGUAAAAAGGGUGUGUACUTT against Pdzk1, the z-score was 0.00178.

Take GGAGAUCCGUUCAAGGGUUTT against Olfr557: the z-score is 0.73.

Regarding CCUCAUUGUGUCGUCUUACTT against Zer1, the z-score was -0.421.
